OPRM1-OPRD1 inv: mu-delta opioid heterodimer inverse agonism; P35372+P41143; cell-based MOR-DOR heterodimer luminescence; 340,000 tested, 0.21% active; inhibition, % at 9.3 µM; in the data active = inhibition above about 22%, passing the limit was not always enough
MIN6 prolif: induces beta-cell replication in MIN6 cells; proliferation, % at 10 µM; 330,000 tested, 0.29% active; MIN6 cells proliferation, ATPlite luminescence, 48 h; cells starved in 0.2% serum; 100% = growth in 10% serum;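 active = compounds whose signal lies at least 3.5 SD above the mean of all wells on their plate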
V-ATPase pHluor: regulators of yeast V-ATPase proton transport; response, % at 10 µM; S. cerevisiae, pHLuorin cytosolic pH fluorescence; 350,000 tested, 0.37% active; in the data active = response mostly above about 7.3%, no sharp cut-off; inactive = mostly below about 5.4%; also: actives read high
HTR5A ag: HTR5A agonism, opioid heterodimer counter-screen | HTR5A agonist assay, luminescence, cell-based | activation, % at 9.3 µM | 340,000 tested, 0.61% active; in the data active = activation mostly above about 9.5%, no sharp cut-off; inactive = mostly below about 7.6%
Target sequence (P47898 whole entry, looked up): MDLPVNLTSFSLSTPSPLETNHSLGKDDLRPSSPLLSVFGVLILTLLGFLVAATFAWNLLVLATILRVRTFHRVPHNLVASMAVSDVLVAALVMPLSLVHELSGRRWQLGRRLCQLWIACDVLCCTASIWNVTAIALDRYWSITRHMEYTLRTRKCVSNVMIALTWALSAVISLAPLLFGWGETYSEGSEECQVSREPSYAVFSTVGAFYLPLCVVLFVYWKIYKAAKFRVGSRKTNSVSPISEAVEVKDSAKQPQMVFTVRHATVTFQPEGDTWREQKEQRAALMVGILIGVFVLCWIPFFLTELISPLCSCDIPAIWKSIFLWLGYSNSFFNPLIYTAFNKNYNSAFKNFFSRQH
HTR5A inv ag: counter-screen for OPRM1-OPRD1 inverse agonists: human HTR5A inverse agonism | 340,000 tested, 0.083% active | HTR5A cell line, luminescence | AID 504634 | inhibition, % at 9.3 µM; in the data active = inhibition mostly above about 23%, no sharp cut-off; inactive = mostly below about 18%
MOR-DOR ag: agonists of human mu-delta opioid receptor heterodimerization; activation, % at 9.3 µM; AID 504326; cells, OPRM1-OPRD1 heterodimerization, luminescence; 340,000 tested, 0.3% active; P35372+P41143; in the data active = activation above about 18%
VATPase regulator: regulators of yeast V-ATPase proton transport; 980 tested, 2% active; response, % at 10 µM; AID 602197; shares compounds with V-ATPase pHluor; S. cerevisiae pHLuorin cytosolic pH; in the data active = response above about 24%
Hits are given with their value; – = inactive; · = no result given. In the library only some 1.7% were active in any assay of this set; here they are far more common.

SMILES	OPRM1-OPRD1 inv	MIN6 prolif	V-ATPase pHluor	HTR5A ag	HTR5A inv ag	MOR-DOR ag	VATPase regulator
O=C(CSc1nnc(-c2ccc(F)cc2)o1)N1CCCCC1	–	–	–	–	–	–	·
COc1ccc(N2C[C@H](CSC)[C@@H](CC(=O)Nc3ccccc3)C2=O)cc1	·	·	7.0	·	·	·	–
CC1Nc2nc(NC(=O)C(C)(C)C)[nH]c(=O)c2N(C)C1C (stereo not drawn)	–	–	12.4	–	–	–	–
C=CCN(C(=O)CNS(=O)(=O)c1ccccc1)C(C(=O)NCCOC)c1ccncc1 (stereo not drawn)	–	–	21.6	–	–	–	–
CCOC(=O)C1(Cc2ccc(Cl)cc2)CCN(C(=O)c2ccoc2)CC1	–	–	–	–	–	–	·
Cc1ccc(NC(=O)N2CCCC2C(=O)NCC2CCCO2)cc1 (stereo not drawn)	–	–	–	–	–	–	·
CCc1nc(N)c(C#N)c(-c2cccnc2)c1C	–	–	–	–	–	–	·
COc1cccc(-c2nc(CS(=O)(=O)CC(=O)NCCN3CCOCC3)c(C)o2)c1	–	–	–	–	–	–	·
O=C(c1ccccn1)N1CCCC(N2CCN(c3ccc(F)cc3)CC2)C1 (stereo not drawn)	–	–	–	–	–	–	·
Cc1cc(NC(=O)CN(C)S(=O)(=O)c2cccc(Cl)c2)no1	–	–	–	–	–	–	·
CC(=O)c1ccc(Oc2cnccn2)cc1	–	–	–	–	–	–	·
O=c1[nH]c(CN2CCN(CCO)CC2)nc2ccccc12	–	–	–	–	–	–	·
O=C(Nc1ccc2oc(-c3cccnc3)nc2c1)c1ccc([N+](=O)[O-])o1	–	·	11.0	–	–	–	–
O=C(/C=C/c1ccccc1)NCCS(=O)(=O)N1CCN(c2ccccc2)CC1	–	–	6.5	–	–	–	–
O=C(NCc1ccc2c(c1)OCO2)c1ccc2c(c1)OCO2	–	–	–	–	–	–	·
O=C(NCCc1nc(-c2ccccc2Cl)no1)c1ccccc1	–	–	–	–	–	–	·
CC(=O)N(C)c1ccc(NC(=S)Nc2ccccc2)cc1	–	–	–	–	–	–	·
COc1ccc(/C=C/C(=O)Nc2cc(C)nn2-c2nc3ccccc3[nH]2)cc1	–	–	16.0	–	–	–	–
Cn1c2ccc(F)cc2c2nnc(SCC(=O)Nc3cccc(O)c3)nc21	–	–	10.8	–	–	–	–
COc1cccc(OC)c1C(=O)OCC(=O)NCC(C)C	–	–	–	–	–	–	·
CN(CCC1CCOCC1)Cc1nc(Cc2ccccc2F)no1	–	–	10.9	–	–	–	–
O=C(O)Cc1ccc(NC(=O)c2ccc3c(c2)C(=O)N(Cc2ccccc2)C3=O)cc1	·	·	–	·	·	·	·
Cc1nc(C)c(-c2ccc(SCC(=O)Nc3ccccc3)nn2)s1	–	–	–	–	–	–	·
Cc1cc(Br)ccc1NC(=O)CN(C)C(=O)C1CCN(C(=O)c2ccc(F)cc2)CC1	–	–	12.1	–	–	–	–
CCN(C(=O)c1cc2c(=O)[nH]c3ccc(C)cc3c2s1)c1ccc(OC)cc1	–	–	–	–	–	–	·
SMILES	OPRM1-OPRD1 inv	MIN6 prolif	V-ATPase pHluor	HTR5A ag	HTR5A inv ag	MOR-DOR ag	VATPase regulator
Cc1cc(OC(=O)c2cccc(F)c2)c([N+](=O)[O-])c(=O)[nH]1	–	–	–	–	–	–	·
O=C(CSc1nc(=O)n(CCCN2CCOCC2)c2c1CCCC2)Nc1ccc(F)cc1F	–	–	6.0	–	–	–	–
Cc1ccc(NC(=O)CC2SC(=Nc3ccc(O)cc3)NC2=O)cc1 (stereo not drawn)	–	–	–	–	–	–	·
C[C@@H]1Cn2cnc(C(=O)Nc3ccccc3)c2C(=O)N1	·	·	–	·	·	·	·
COc1ccc(N(CC(=O)N/N=C/c2cc(Br)c(C)o2)S(=O)(=O)c2ccc(NC(C)=O)cc2)cc1	–	–	10.7	–	–	–	–
CCC(=O)C1CCCN(C(=O)c2cccc(OC3CCN(S(C)(=O)=O)CC3)c2)C1 (stereo not drawn)	–	–	12.1	–	–	–	–
COc1ccccc1NS(=O)(=O)c1ccc(C)c(C(=O)NC2CCN(Cc3ccccc3)CC2)c1	–	–	–	–	–	–	·
O=C(/C=C/c1ccccc1)NNC(=O)c1cccc(Cl)c1	–	–	–	–	–	–	·

From PubChem
